# Assay outcomes: PubChem BioAssay, The Scripps Research Institute Molecular Screening Center
# HGIII-sPLA2 inh – Inhibits HGIII-sPLA2 liposome hydrolysis, primary screen. inhibition, % at 12.2 µM. hit rate 0.56% among 370,000. Q9NZ20. QFRET BODIPY PC-A2 liposome hydrolysis, fluorescence;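 active = inhibition above mean plus 3 SD of compounds lying within the high and low control bounds, cut at about 19% in these data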;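 also: 0% = median of test compound wells and 100% = no enzyme DMSO wells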
# DAGLB inhibitor – diacylglycerol lipase beta (human) inhibition. HEK293T DAGLB membrane lysate, EnzChek fluorogenic substrate. inhibition, % at 5.17 µM. hit rate 0.059% among 340,000. AID 504411; in the data active = inhibition above about 34%;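 also: 0% = enzyme with vehicle and 100% = wells lacking enzyme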
# PLCg1 inh – inhibitors of human phospholipase C gamma1; AID 720700; hit rate 0.84% among 370,000; purified PLC-gamma1, fluorogenic substrate, fluorescence; inhibition, % at 12.2 µM
# PLCb3 inh – blocks human PLC-beta3 enzyme activity. Q01970. Purified PLC-beta3, fluorogenic substrate, fluorescence. inhibition, % at 12.2 µM. hit rate 0.18% among 370,000; in the data active = inhibition above about 11%;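 also: 0% = median of compound wells on plate and 100% = full blocker control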
# Target sequence (Q01970 whole entry, looked up): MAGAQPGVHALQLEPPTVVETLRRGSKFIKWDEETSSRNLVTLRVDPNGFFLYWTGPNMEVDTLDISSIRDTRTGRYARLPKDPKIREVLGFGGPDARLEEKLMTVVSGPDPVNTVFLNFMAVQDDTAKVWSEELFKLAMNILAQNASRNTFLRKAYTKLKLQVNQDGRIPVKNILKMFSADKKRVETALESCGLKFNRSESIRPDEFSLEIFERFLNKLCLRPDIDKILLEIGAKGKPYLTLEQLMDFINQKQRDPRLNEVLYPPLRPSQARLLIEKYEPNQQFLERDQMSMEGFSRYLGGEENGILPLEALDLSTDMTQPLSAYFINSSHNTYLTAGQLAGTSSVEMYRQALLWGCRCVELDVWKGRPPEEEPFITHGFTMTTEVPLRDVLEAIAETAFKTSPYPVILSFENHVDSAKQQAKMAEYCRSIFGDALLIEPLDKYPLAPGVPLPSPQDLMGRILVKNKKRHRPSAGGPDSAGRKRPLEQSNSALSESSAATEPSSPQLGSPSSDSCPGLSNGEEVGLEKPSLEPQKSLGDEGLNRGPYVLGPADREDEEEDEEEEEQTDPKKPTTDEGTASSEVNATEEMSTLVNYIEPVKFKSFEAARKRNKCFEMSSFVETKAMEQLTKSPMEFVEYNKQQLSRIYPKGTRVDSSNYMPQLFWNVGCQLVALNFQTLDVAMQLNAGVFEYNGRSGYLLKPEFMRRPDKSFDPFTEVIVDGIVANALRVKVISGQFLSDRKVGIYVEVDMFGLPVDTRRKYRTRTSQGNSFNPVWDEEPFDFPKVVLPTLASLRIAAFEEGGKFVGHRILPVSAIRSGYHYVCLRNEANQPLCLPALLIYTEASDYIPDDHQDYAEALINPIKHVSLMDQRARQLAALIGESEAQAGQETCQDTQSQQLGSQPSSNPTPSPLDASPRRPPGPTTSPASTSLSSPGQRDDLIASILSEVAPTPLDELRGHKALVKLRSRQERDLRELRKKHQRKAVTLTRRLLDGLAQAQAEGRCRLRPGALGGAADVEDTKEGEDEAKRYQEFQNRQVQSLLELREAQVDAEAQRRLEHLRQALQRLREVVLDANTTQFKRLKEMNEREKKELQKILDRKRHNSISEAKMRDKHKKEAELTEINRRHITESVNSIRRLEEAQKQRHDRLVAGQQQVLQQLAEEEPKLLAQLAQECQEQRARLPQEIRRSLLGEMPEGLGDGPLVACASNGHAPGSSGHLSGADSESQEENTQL
# PLCgamma1 ctr – counter-screen for PLC-beta3 inhibitors: inhibitors of human PLC-gamma1. hit rate 3.1% among 3,300. inhibition, % at 12.3 µM. AID 743258. shares compounds with PLCg1 inh. purified PLC-gamma1, fluorogenic substrate, fluorescence
# PLCbeta3 conf – human PLC-beta3 inhibition, confirmation. shares compounds with PLCg1 inh. inhibition, % at 12.3 µM. purified PLC-beta3, fluorogenic substrate fluorescence. hit rate 1% among 3,300; in the data active = inhibition above about 11%
# Numbers without * were called inactive; / = no result shown. An excerpt weighted towards active compounds, which were near 1.5% of everything screened. Rule as the data show it, unless noted: active = inhibition above about 9.5%; inactive = the rest.
SMILES,HGIII-sPLA2 inh,DAGLB inhibitor,PLCg1 inh,PLCb3 inh,PLCgamma1 ctr,PLCbeta3 conf
COC(=O)c1cn(-c2ccccc2)nc1-c1ccccc1,-7,-7,-4,2,/,/
O=C(CSc1nc2ccccc2nc1N1CCCCC1)N1CCN(C(c2ccccc2)c2ccc(Cl)cc2)CC1 (stereo not drawn),2,/,2,0,/,/
CC(C)C[C@H]1COc2cc(F)ccc2S(=O)(=O)N1C,2,/,-2,-1,/,/
Fc1ccc(C2=NOC(c3nnc(-c4ccccc4)o3)C2)cc1 (stereo not drawn),-1,-2,6,12*,-7,-2
COc1ccc(CNc2nc3c(c(=O)n(Cc4ccc(Cl)cc4)c(=O)n3C)n2C)cc1,11,0,10*,3,0,-6
Cc1nc2ccccc2nc1OCc1ccccc1,-3,-8,1,4,/,/
Cc1ccc(S(=O)(=O)c2c(C)cc(C)nc2Cl)c(C)c1,-3,-2,11*,-1,-3,-3
CCNC(=S)NN=C1CCC(C(C)(C)C)CC1 (stereo not drawn),8,2,13*,-1,-7,-5
COc1ccc(N2CCN(C(=O)C(=O)c3c[nH]c4ccccc34)CC2)cc1,-8,-3,9.8*,-2,-4,-1
CCn1c(SCc2ccc(F)cc2)nc2ccccc2c1=O,6,-9,11*,-1,-4,-6
COc1ccccc1NS(=O)(=O)c1cc(NC(=O)CCNC(C)=O)ccc1C,-1,1,1,-5,/,/
Cc1cccc(OCCC(=O)Nc2ccc(F)c(F)c2)c1,-10,-4,9.7*,0,-1,2
CC1CCCN(c2nc3c(c(=O)n(C)c(=O)n3C)n2CCSc2nc3ccccc3o2)C1 (stereo not drawn),-4,1,10*,0,-4,-1
CCOc1ccc(N2C(=O)CC(S/C(N)=N/N=C/c3cccs3)C2=O)cc1 (stereo not drawn),-5,25,10*,5,3,6
Cc1ccc(-c2nn(CC(=O)N3CCOCC3)c(=O)c3ccccc23)cc1S(=O)(=O)N(C)C,5,4,10*,-2,-2,-3
O=C(O)c1cccc(N2C(=O)c3cccnc3C2=O)c1,1,0,-1,4,/,/
Cc1ccc(S(=O)(=O)NC2c3cccc4cccc(c34)C2Sc2n[nH]c(N)n2)cc1 (stereo not drawn),-15,2,9.9*,-2,-3,-3
Cc1cccc(S(=O)(=O)Nc2ccc3c(c2)OCCO3)c1,-5,0,0,-5,/,/
COc1ccc(S(=O)(=O)NCCCN2CCCC2=O)cc1OC,1,3,10.0*,-2,-1,2
CCCCNc1ncnc2c1cnn2-c1ccc(C)cc1C,4,2,11*,10,-5,0
CN(C(=O)c1ccccc1OCC(=O)Nc1ccc(Br)cc1)c1ccccc1,-5,/,0,-3,/,/
Nc1[nH]c(C(=O)c2ccc(Br)cc2)c(-c2ccc(Br)cc2)c1C(=O)N1CCCCC1,-6,/,-23,-35,/,/
CCOC(=O)CC[C@@]1(C(=O)OCC)C[C@@H](CC(=O)NCCc2ccccc2OC)C(=O)N2CCCC=C21,16,/,2,-1,/,/
CCOC(=O)N1CCC(NC(=O)CCN2C(=O)C3C4C=CC(C4)C3C2=O)CC1 (stereo not drawn),11,0,10*,5,8,2
COc1cccc(Nc2nc(C(N)Cc3ccc(Cl)cc3)cs2)n1 (stereo not drawn),10,/,9.5*,2,-3,-2
SMILES,HGIII-sPLA2 inh,DAGLB inhibitor,PLCg1 inh,PLCb3 inh,PLCgamma1 ctr,PLCbeta3 conf
O=C(O)C1CCCCC1C(=O)Nc1nccs1 (stereo not drawn),0,-1,12*,7,-2,2
CCOC(=O)C(Sc1nn(C)c(=S)s1)C(C)=O (stereo not drawn),0,2,3,11*,6,2
O=C(Nc1ccc(Cl)cc1)c1cccc(NC2=NC3CS(=O)(=O)CC3S2)c1 (stereo not drawn),0,1,12*,4,-5,-5
C[C@H]1[C@@H](NCc2cccs2)CC[C@@]23CCCN2C(=O)CCC[C@@H]13,-1,/,-2,-1,/,/
Clc1ccc(OCCOc2ccc(Br)nc2Br)c(Cl)c1,-1,/,0,-1,/,/
COc1ccc(CNc2ncnc(N)n2)cc1,5,-1,-3,1,/,/
CSCC[C@H](NC(=O)OCc1ccccc1)C(=O)O,-1,0,3,4,/,/
COc1ccc(C2NC(=O)NC(C)=C2C(=O)OC2CCCCC2)cc1OC (stereo not drawn),-6,1,2,-3,/,/
CC(=O)N1CCCN(C(=O)C2CCN(c3ncnc4c3sc3cccc(F)c34)CC2)CC1,3,/,-59,-84,/,/
O=C(Cc1cccs1)NCc1cccc(CNC(=O)Cc2cccs2)c1,-1,-2,5,3,/,/
Cc1cc(-c2n[nH]c(=S)n2N=Cc2ccc(OCc3ccccc3)cc2)n[nH]1,2,/,0,0,/,/
CCS(=O)(=O)c1nc(S(=O)(=O)c2ccc(C)cc2)c(N2CCN(C)CC2)s1,12,-4,9.8*,-5,0,-1
c1ccc(C2=NOC(c3nnc(-c4ccccc4)o3)C2)cc1 (stereo not drawn),1,1,2,1,/,/
COc1ccc(CC(N)c2csc(Nc3ccccn3)n2)cc1 (stereo not drawn),5,/,15*,9,0,2
C[C@@]12C(=O)N(c3cccc(F)c3)C(=O)N1[C@@H]1c3ccccc3OC[C@@H]1[C@H]2c1ccccc1,10,-7,10.0*,6,4,4
COc1ccc(CCNC(=O)CCNS(=O)(=O)c2cccc3nonc23)cc1OC,0,1,-5,0,/,/
Cc1ccc(-c2nc3ccsc3c(=O)[nH]2)cc1,11,-4,10*,6,-3,0
CCOc1ccc(CCNC(=O)COC(=O)c2ccc(OC)c(OC)c2OC)cc1OCC,1,-1,0,-4,/,/
CCOC(=O)CC[C@@]1(C(=O)OCC)C[C@@H](CC(=O)NCCCOC)C(=O)N2CCCC=C21,-2,/,-1,0,/,/
Brc1cnc(OCc2ccccc2)nc1OCc1ccccc1,1,-17,8,12*,-7,-6
COc1ccc(C(=O)NCC(C)(C)N2CCOCC2)cc1S(=O)(=O)NCc1ccc(Cl)cc1,17,3,12*,-10,-4,0
COc1cc(OC)c(C2CC(=O)N3CN(C)CSC3=C2C#N)cc1OC (stereo not drawn),6,-1,-8,-19,/,/
CSCCC(NC(=O)OCc1ccccc1)C(=O)NCc1cccnc1 (stereo not drawn),15,-2,9.8*,-5,-2,-3
C=CC[C@@H](CC(=O)N[C@@H](CO)Cc1ccccc1)C(=O)N[C@H](COC(=O)[C@@H](CC=C)CC(=O)OC(C)(C)C)Cc1ccccc1,0,0,2,-1,/,/
Cc1noc(C)c1COc1ccccc1C(=O)NNC(=O)c1ccccc1,-1,3,11*,9,-1,1
